Source: PubChem
Neddylation inh = blocks human cullin neddylation. AID 651699. 0.58% of 360,000 active. TR-FRET cullin neddylation, biochemical. P61081+Q13564. calls only at 25 µM; in the data active means inhibition above about 36%
PfG6PD inh = PfG6PD (Plasmodium falciparum) enzyme inhibition. PfGluPho enzyme, NADPH resazurin-diaphorase fluorescence. inhibition, % at 20 µM. 0.78% of 350,000 active. AID 504690;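 active means inhibition reaching at least a set limit at 20 µM in the primary screen, cut at about 59% in these data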;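 further: 0% = DMSO wells with substrate and 100% = DMSO wells lacking glucose-6-phosphate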
FAS TE block = inhibitors of human fatty acid synthase thioesterase domain; P49327; recombinant FAS-TE, OMFH fluorogenic substrate, fluorescence endpoint; inhibition, % at 15 µM; 0.67% of 360,000 active;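 active means compounds whose normalised, plate-corrected inhibition of enzyme fluorescence in the single-dose primary screen is 50% or more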;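 further: 0% = DMSO with enzyme and 100% = substrate without enzyme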
KLK7 zymogen act = proKLK7 (human) activation, primary screen; purified proKLK7, EDANS-DABCYL substrate fluorescence; 100% is mature enzyme control, 0% vehicle; activation, % at 7 µM; 0.9% of 370,000 active;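 active means activation above the mean of all tested compounds plus 3 SD, computed per campaign excluding outliers beyond control limits, cut at about 13% in these data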
Target sequence (P49862 whole entry, looked up): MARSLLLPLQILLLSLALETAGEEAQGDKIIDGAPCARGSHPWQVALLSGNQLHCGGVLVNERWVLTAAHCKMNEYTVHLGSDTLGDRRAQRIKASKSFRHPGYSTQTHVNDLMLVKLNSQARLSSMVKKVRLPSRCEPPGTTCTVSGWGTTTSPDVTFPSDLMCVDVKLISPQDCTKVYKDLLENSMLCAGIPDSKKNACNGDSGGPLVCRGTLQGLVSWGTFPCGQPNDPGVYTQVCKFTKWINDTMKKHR
PfGluPho conf = confirmation of Plasmodium falciparum G6PD inhibitors. shares compounds with PfG6PD inh. recombinant PfGluPho, NADPH-diaphorase-resazurin fluorescence. inhibition, % at 20 µM. 34% of 2,400 active. AID 504753;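 active means inhibition of at least 50% at 20 µM in any single replicate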;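 further: 0% = DMSO with substrate and 100% = DMSO lacking glucose-6-phosphate substrate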
Diaphorase 10uM = counter-screen for P. falciparum G6PD inhibitors: diaphorase inhibitors, oxidizers; 39% of 820 active; inhibition, % at 20 µM; shares compounds with PfG6PD inh; diaphorase-coupled resazurin reduction, fluorescence, NADPH 10 uM;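 active means average inhibition reaching 50% or more with the compound at 20 µM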;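 further: resorufin red fluorescence formed as diaphorase reduces resazurin using NADPH; 0% = DMSO with enzyme and 100% = DMSO without enzyme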
Diaph ctr 30uM = diaphorase inhibition or oxidation at 30 uM NADPH. shares compounds with PfG6PD inh. Diaphorase/resazurin coupled assay, resorufin fluorescence. inhibition, % at 20 µM. 29% of 820 active. AID 504863;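 active means inhibition averaging 50% or more, tested at 20 µM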;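 further: 0% = DMSO with enzyme and 100% = DMSO wells lacking diaphorase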
* = called active by the depositor; i = inactive; . = no result shown; + = active, no number. Shown are actives, neighbours in structure and some others; about 2.7% of the full set was active somewhere.

SMILES	Neddylation inh	PfG6PD inh	FAS TE block	KLK7 zymogen act	PfGluPho conf	others
Clc1ccc(-c2nc3ccc(Br)cn3c2Cc2ccccc2)cc1	i	88*	23	0	-4
CCN(CC)c1ncnc2c1sc1nc(C)cc(C)c12	i	72*	3	-1	36
O=C1CC(N(CCc2ccccc2)C(=S)Nc2ccccc2)C(=O)N1c1ccccc1 (stereo not given)	i	13	29	0	.
C[C@H]1CCCC(=O)N[C@@H](c2ccccc2)[C@@H](C)CCCC(=O)N[C@H]1c1ccccc1	.	.	.	0	.
O=c1[nH]c(Nc2ccc(F)cc2)cc2ccccc12	i	-8	40	0	.
O=C(C(=O)N1CCC(CNS(=O)(=O)c2cc(C(F)(F)F)cc(C(F)(F)F)c2)CC1)c1cc2ccccc2o1	.	.	.	0	.
CN(C)c1nc(=NCc2cccs2)ss1	i	60*	2	0	49*	Diaphorase 10uM=4;Diaph ctr 30uM=-4
CCCc1nc2c(=O)n(C)c(=O)nc-2n(C)n1	i	109*	4	0	103*	Diaphorase 10uM=98*;Diaph ctr 30uM=100*
COc1ccc(NS(=O)(=O)c2ccc(N3CCCC3)c(NC(=S)Nc3ccc(SC(F)F)cc3)c2)cc1	i	69*	27	-1	37
COc1ccc(/C=C(\C#N)C(=O)Nc2cc(S(=O)(=O)N3CCOCC3)ccc2N2CCCC2)cc1	i	64*	34	-1	36
CCn1c(C)nnc1SCC(=O)Nc1nccs1	i	9	-7	-1	.
CCCCN(C)C(=O)c1sc(=O)n(Cc2ccccc2C#N)c1C	i	.	-10	-1	.
Cc1cc(C)nc(NC(N)=NCCc2ccccc2)n1	i	79*	-5	-1	51*	Diaphorase 10uM=49;Diaph ctr 30uM=48
COc1cc2c(cc1OC)CN(C(=O)Cc1ccccc1)CC2	i	0	-4	0	.
CCCCCCNC(=O)O[C@H]1Cn2c(=O)n(CCCCCC)c(=O)n2[C@@H]2CN(S(=O)(=O)c3ccc(C)cc3)C[C@]12O	i	71*	20	0	-14
O=C(Nc1ccc(F)cc1)OCc1cn(Cc2cccc(Cl)c2)nn1	.	.	.	1	.
COC1CC(C)C(OC)c2cc(O)cc(c2O)NC(=O)C(C)=CC=CC(C)C(OC(N)=O)C(C)=CC(C)C1OC (stereo not given)	i	105*	-5	-1	106*	Diaphorase 10uM=82*;Diaph ctr 30uM=82*
O=C1/C(=C/Nc2cccc([N+](=O)[O-])c2)CCc2ccccc21	i	67*	42	1	35
Cc1cccc(N(CC(=O)N/N=C/c2cc([N+](=O)[O-])ccc2Cl)S(C)(=O)=O)c1C	i	123*	51*	.	82*	Diaphorase 10uM=79*;Diaph ctr 30uM=71*
Cc1nn(-c2ccccc2)c(Cl)c1/C=C(/CC(=O)O)c1nc2ccccc2s1	i	-28	-2	0	.
CC(NC1=CC(=O)c2cccnc2C1=O)C(O)c1ccccc1 (stereo not given)	i	105*	22	4	74*	Diaphorase 10uM=47;Diaph ctr 30uM=43
Oc1ccc2ccccc2c1C=Nn1c(-c2n[nH]c3c2CCC3)n[nH]c1=S	.	.	.	0	.
Cc1ccc(-c2nnc(SCC(=O)Nc3ccc(Oc4ccccc4)cc3)n2-c2ccc(Cl)cc2)cc1	.	.	.	0	.
O=C(Nc1ccc2nc(-c3cccnc3)[nH]c2c1)c1ccccc1F	i	31	-6	-3	.
COc1cc(/C=C2\OC(=O)c3c(OC)cccc32)ccc1O	.	74*	-4	-3	14
SMILES	Neddylation inh	PfG6PD inh	FAS TE block	KLK7 zymogen act	PfGluPho conf	others
O=C(CN1CCN(c2ccc(O)cc2)CC1)NCC(=O)Nc1ccc(F)c(F)c1F	i	67*	-2	1	33
C[C@@H]1CCCN1c1ccc2c(c1)OCCCN(C1CC1)S2(=O)=O	.	.	.	0	.
O=c1c2ccccc2n(Cc2ccccc2)n1[C@@H](Cc1ccccc1)Cn1cc(-c2ccc(-c3ccccc3)cc2)nn1	.	.	.	-1	.
O=C(Oc1cccc2cccnc12)c1cccc([N+](=O)[O-])c1	i	8	-4	0	.
O=C(CNC(=O)c1ccco1)OCC(=O)c1ccc([N+](=O)[O-])cc1	i	63*	-2	0	66*	Diaphorase 10uM=-5;Diaph ctr 30uM=-4
O=C(COC(=O)c1ccccn1)c1ccc([N+](=O)[O-])cc1	i	63*	7	0	41
COCCCNc1nc2ccccc2nc1NS(=O)(=O)c1ccc(C)cc1	i	-9	-3	3	.
Cc1cc(C)n2nc(/C(C#N)=C/c3ccccn3)c(C#N)c2n1	+	14	1	1	.
Cc1nc2c(o1)C(=O)c1ccccc1C2=Nc1ccccc1	i	104*	5	0	50*	Diaphorase 10uM=53*;Diaph ctr 30uM=48
CC(=O)CC[C@H]1CC[C@]2(CCCN(C(=O)c3ccc4ccccc4n3)C2)O1	.	.	.	0	.
CC1(OC(=O)CCc2ccccc2)C(=O)C=C2C=C(c3ccc(C#N)cc3)N(Cc3ccccc3)C=C2C1=O (stereo not given)	i	84*	-5	-1	36
CCN(CC)C(=O)CSc1nnc(-c2ccc(C(C)(C)C)cc2)n1-c1ccc(Cl)cc1	.	.	.	0	.
CC(C)(C)c1ccc(-c2nnc3n2N=C(c2ccc(Cl)cc2)CS3)cc1	.	.	.	0	.
CC1=CC(=NOC(=O)/C=C/c2ccccc2)C=C(C)C1=O	i	75*	-4	0	61*	Diaphorase 10uM=28;Diaph ctr 30uM=27
O=C(CSc1nnc(SCc2ccc(Cl)cc2)s1)N/N=C/c1c[nH]c2ccccc12	i	60*	4	1	33
O=[N+]([O-])c1cc2no[n+]([O-])c2cc1N1CCCCC1	i	129*	-12	0	111*	Diaphorase 10uM=80*;Diaph ctr 30uM=58*
O=c1c2cc3cc4c(cc3nc2ncn1Cc1cccnc1)OCO4	.	.	.	0	.
Cc1ccc(-c2cc(-c3ccc(Cl)cc3)c(C#N)c(N)n2)o1	+	96*	32	2	1
CC(C)(C)OC(=O)NCc1ccc(CNC(=O)c2nc[nH]c2C(=O)NCc2ccccc2)cc1	i	17	7	0	.
CC(=O)N1CCc2c(sc(NC(=O)c3ccc([N+](=O)[O-])o3)c2C#N)C1	i	60*	9	1	13
C/C(=N\OCC(=O)N/N=C/c1ccc(C)cc1O)c1cccs1	+	-24	11	-14	.
Cc1ccc(O)c(N=Cc2cccs2)c1	i	71*	-3	0	45
Cn1c(CS/C(N)=N/N=C/c2ccccc2)c(Br)c(=O)n1-c1ccccc1	i	64*	-8	0	16
O=C(NC1CCC1)c1ccc(C#Cc2cccc(F)c2)cn1	.	.	.	1	.
CNc1oc(-c2ccccc2)nc1C#N	.	2	-4	-14	.
SMILES	Neddylation inh	PfG6PD inh	FAS TE block	KLK7 zymogen act	PfGluPho conf	others
N#Cc1c(C#N)c(SSc2c(C#N)c(C#N)c(N)n2-c2ccccc2)n(-c2ccccc2)c1N	i	111*	-6	-1	61*	Diaphorase 10uM=-12;Diaph ctr 30uM=-18
CCOC(=O)C1=CCN(S(=O)(=O)c2ccc(Cl)cc2)C1c1cccc(Cl)c1 (stereo not given)	.	.	.	0	.
Cc1ccc(-n2nnnc2C(Cl)(Cl)c2nnnn2-c2ccc(C)cc2)cc1	i	72*	-5	0	43
Cc1cc(=O)[nH]c2c3ccccc3nn12	i	2	-9	-5	.
O=S(=O)(Nc1c(O)ccc2ccccc12)c1cccc2ccccc12	i	84*	15	.	44
O=C(CCSCCC(=O)NN=Cc1cccc(Cl)c1)NN=Cc1cccc(Cl)c1	i	86*	19	0	88*	Diaphorase 10uM=79*;Diaph ctr 30uM=66*
